We go through 29 molecules from PubChem BioAssay AID485281 (National Center for Advancing Translational Sciences (NCATS), 2010).

Out of some 350,000 compounds screened, about 260 (0.074%) were called active. Entries that show only a call come without a potency. Another 8% or so got no clear call; they are omitted. The call rests on the fitted dose curve; in most records, active means well fitted inhibition curve with a large enough effect; inconclusive means small, poorly fitted or top-dose-only effect; inactive means no such curve, though single readings can be large or run the other way. For the sample, actives were picked, then their nearest neighbours and some compounds at random.

Ferritin light chain (Equus caballus), sequence (P02791 2-175 limits assumed): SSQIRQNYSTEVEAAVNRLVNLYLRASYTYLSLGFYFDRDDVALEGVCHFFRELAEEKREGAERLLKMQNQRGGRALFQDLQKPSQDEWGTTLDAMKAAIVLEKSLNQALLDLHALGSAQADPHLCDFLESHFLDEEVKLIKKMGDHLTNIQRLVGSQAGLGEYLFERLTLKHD

In this assay the target is Ferritin light chain (Equus caballus) (UniProt P02791). Nature of the assay: qHTS Assay for Identification of Novel General Anesthetics. Further: nearly all actives have a fitted effect of over 20% in size. The following applies: apoferritin/1-aminoanthracene competitive binding, fluorescence; series mostly up to 77.5 µM. The essentials:
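Steps: apoferritin (10 uM) was premixed with half-saturated 1-AMA in PBS, compounds were pin-transferred, plates stood 10 min at room temperature, fluorescence was read at 380/535 nm, and curves were fitted with a Hill equation.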
In general terms: qHTS replaces the single test concentration by a dilution series.
Turning to `CCOc1cc(C(=O)Nc2nnc3n2CCS3)cc(OCC)c1OCC`, the Potency entry is “inactive”.

As for `Nc1ccc(C(=O)OCC(=O)NC2CCCc3ccccc32)cc1[N+](=O)[O-]` (centres undefined), the Potency is 20 µM (active).

For `CCCOc1ccc(C2c3c(oc4cc(C)c(C)cc4c3=O)C(=O)N2CCCN2CCOCC2)cc1` (centres undefined), the Potency is 35.5 µM (active).

Turning to `O=C(Nc1ccc(NC(=O)c2cccs2)cc1)c1ccc2ccccc2c1`, the Potency entry was “inactive”.

As for `Cc1ccc(-c2cc(N)n(Cc3cccc(Cl)c3)n2)cc1`, the Potency result is “inactive”.

`COc1ccc(-c2noc(CSc3nc4ccc(C)cc4[nH]3)n2)cc1`: the Potency result was “inactive”.

Take `Cn1c(C(=O)N2CCC(C(=O)N3CCN(c4ccccc4)CC3)CC2)cc2sccc21`: the Potency result was “inactive”.

In the case of `CCc1ccccc1OCCSc1nc(-c2cccs2)nc2cc(=O)[nH]n12`, the Potency entry was “inactive”.

For `Cc1ccc2oc3c(c(=O)c2c1)C(c1ccc([N+](=O)[O-])cc1)N(CCCN1CCOCC1)C3=O` (centres undefined), the Potency result was “inactive”.

For `Cc1ccccc1C(=O)N(Cc1ccc(N(C)C)cc1)CC1CCCO1` (centres undefined), the Potency result was “inactive”.

`COc1ccc(-n2ccnc(NCCc3ccc(Cl)cc3)c2=O)cc1OC`: the Potency entry was “inactive”.

Turning to `O=C(c1ccc(Br)cc1)N(Cc1cccs1)c1ccc(F)cc1`, the Potency entry is “inactive”.

Consider `CCN(CC)c1ccc(NS(=O)(=O)c2cc(-c3cc(C)no3)ccc2C)c(C)c1`, for which the Potency entry was “inactive”.

Take `CC(=O)c1cccc(NC(=O)c2nc(-c3ccccc3)n(-c3cccc(C)c3)n2)c1`: the Potency entry is “inactive”.

For `O=C(CC1C(=O)NCCN1Cc1ccc(-c2ccccc2)cc1)NCC1CCOCC1` (centres undefined), the Potency entry was “inactive”.

For the molecule `COc1ccc(CCn2cc3c(c2-c2ccc(Br)cc2)c(=O)n(C)c(=O)n3C)cc1OC`, the Potency result was “inactive”.

With `O=C(NCc1ccccc1)C(=O)NCC(c1ccco1)S(=O)(=O)c1ccc(Cl)cc1` (centres undefined), the Potency entry was “inactive”.

On to `Cc1c(Br)cc(C(=O)N2CCCCCC2)c(C)c1C`, for which the Potency is 10 µM (active).

As to `CC(C)c1ccc(NC(=O)C2CCN(c3nc(-c4ccc(C(C)C)cc4)no3)CC2)cc1`, the Potency entry was “inactive”.

As to `CC(C)(C)OC(=O)N1CCC(c2c(C(=O)NCCc3ccsc3)cnn2-c2ccc(F)cc2F)CC1`, the Potency result is “inactive”.

`CCC(=O)N1c2ccccc2CC1C(=O)N1CCN(c2ccccc2F)CC1` (centres undefined): the Potency result is “inactive”.

On to `CCC(=O)N1CCc2cc(S(=O)(=O)NC(Cc3ccccc3)C(=O)NCc3ccccc3)ccc21` (centres undefined), for which the Potency entry is “inactive”.

As to `COc1ccc(CCN2C(=O)N(c3cccc(OC)c3)C(=O)C2CC(=O)Nc2ccccc2)cc1` (centres undefined), the Potency result was “inactive”.

Consider `COc1ccc(-c2onc(C)c2C)cc1S(=O)(=O)NCCc1ccccc1`, for which the Potency entry was “inactive”.

Turning to `CCOc1ccc(-c2cc(C)n3nc(C(=O)Nc4ccc(C)c(C)c4)cc3n2)cc1`, the Potency result is “inactive”.

In the case of `CCCCCCSc1nsc(N)n1`, the Potency was 8.91 µM (active).

With `O=C(Nc1ccc(Br)cc1)c1ccc(Br)c(S(=O)(=O)NCc2ccccc2)c1`, the Potency entry was “inactive”.

`O=C(CCC(=O)N1CC2CCCN2c2ccccc21)NCc1ccccc1Cl` (centres undefined): the Potency result was “inactive”.

In the case of `Cc1nccn1CCCNC(=O)CC1C(=O)NCCN1Cc1ccc(Cl)c(F)c1` (centres undefined), the Potency entry was “inactive”.
